Measurements published in PubChem BioAssay (NCI).
This is part of a sample that, as a whole, favours compounds with a hit. Of some 83,000 tested, about 20% had one in any assay.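 48-hour exposure, single concentration, 96-well plates; percent growth endpoint where 0 means no net growth. Active: below 10.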

Key:
Assay in all cases: NCI-60 one-dose screen, 48 h (100 = growth as untreated, 0 = no growth, -100 = all killed)
SK-MEL-2 melanoma = settings: 10 µM
SN12C renal = settings: 10 µM
UO-31 renal = settings: 10 µM
TK-10 renal = settings: 10 µM unless noted
ACHN renal = settings: 10 µM
CAKI-1 renal = settings: 10 µM
MOLT-4 leukemia = settings: 10 µM
SR leukemia = settings: 10 µM
RPMI-8226 leukemia = settings: 10 µM
OVCAR-8 ovarian = settings: 10 µM
OVCAR-5 ovarian = settings: 10 µM
OVCAR-4 ovarian = settings: 10 µM
SK-OV-3 ovarian = settings: 10 µM
IGROV1 ovarian = settings: 10 µM
OVCAR-3 ovarian = settings: 10 µM
HS 578T breast = settings: 10 µM
NCI/ADR-RES ovarian = settings: 10 µM
A498 renal = settings: 10 µM
CCRF-CEM leukemia = settings: 10 µM

Measured: growth

O=C(O)CSCSCC(=O)O
inactive: SK-MEL-2 melanoma 94.8% | SN12C renal 104% | UO-31 renal 92.3% | TK-10 renal 93.6% | ACHN renal 101% | CAKI-1 renal 96.9% | MOLT-4 leukemia 101% | SR leukemia 97.1% | RPMI-8226 leukemia 97.3% | OVCAR-8 ovarian 101% | OVCAR-5 ovarian 101% | OVCAR-4 ovarian 99.6% | SK-OV-3 ovarian 93.6% | IGROV1 ovarian 107% | OVCAR-3 ovarian 104% | HS 578T breast 114% | NCI/ADR-RES ovarian 109%

CC[N+](C)(CC)CCO
inactive: SK-MEL-2 melanoma 109% | SN12C renal 98% | UO-31 renal 92% | TK-10 renal 95.3% | ACHN renal 106% | CAKI-1 renal 94% | A498 renal 109% | MOLT-4 leukemia 101% | SR leukemia 104% | RPMI-8226 leukemia 102% | OVCAR-8 ovarian 94.3% | OVCAR-5 ovarian 100% | IGROV1 ovarian 104% | OVCAR-3 ovarian 108% | HS 578T breast 107% | NCI/ADR-RES ovarian 105%

CC1CCCCN1C(=S)Nc1ccc(S(=O)(=O)N2CCCCC2)cc1 (stereo unspecified)
inactive: SK-MEL-2 melanoma 107% | SN12C renal 109% | UO-31 renal 89.4% | TK-10 renal 107% | ACHN renal 99.8% | CAKI-1 renal 75.8% | CCRF-CEM leukemia 75.9% | MOLT-4 leukemia 104% | SR leukemia 81.1% | RPMI-8226 leukemia 74.7% | OVCAR-8 ovarian 106% | OVCAR-5 ovarian 100% | OVCAR-4 ovarian 90.4% | IGROV1 ovarian 138% | OVCAR-3 ovarian 97.7% | HS 578T breast 88.9% | NCI/ADR-RES ovarian 107%

Cc1ncc(C#N)c(N)n1
inactive: SK-MEL-2 melanoma 106% | SN12C renal 103% | UO-31 renal 85.7% | TK-10 renal 109% | ACHN renal 121% | CAKI-1 renal 92.9% | CCRF-CEM leukemia 126% | MOLT-4 leukemia 102% | SR leukemia 92.4% | RPMI-8226 leukemia 103% | OVCAR-8 ovarian 102% | OVCAR-5 ovarian 99.5% | OVCAR-4 ovarian 92.5% | SK-OV-3 ovarian 117% | IGROV1 ovarian 106% | OVCAR-3 ovarian 110% | HS 578T breast 92.3% | NCI/ADR-RES ovarian 100%

CC1(C(=O)O)NC(C(=O)O)Cc2c1[nH]c1ccccc21 (stereo unspecified)
inactive: SK-MEL-2 melanoma 93.7% | SN12C renal 95.8% | UO-31 renal 79.5% | TK-10 renal 108% | ACHN renal 102% | CAKI-1 renal 96.5% | CCRF-CEM leukemia 82.8% | SR leukemia 92.8% | RPMI-8226 leukemia 95.4% | OVCAR-8 ovarian 104% | OVCAR-5 ovarian 101% | OVCAR-4 ovarian 105% | SK-OV-3 ovarian 92.7% | IGROV1 ovarian 107% | OVCAR-3 ovarian 112% | HS 578T breast 109% | NCI/ADR-RES ovarian 104%

Cc1ccc(S(=O)(=O)O)c(C)c1
inactive: SK-MEL-2 melanoma 112% | SN12C renal 103% | UO-31 renal 73.6% | TK-10 renal 101% | ACHN renal 103% | CAKI-1 renal 96.3% | A498 renal 94.1% | CCRF-CEM leukemia 100% | MOLT-4 leukemia 98.6% | SR leukemia 95.2% | OVCAR-8 ovarian 105% | OVCAR-5 ovarian 104% | OVCAR-4 ovarian 86.5% | SK-OV-3 ovarian 95.7% | IGROV1 ovarian 103% | OVCAR-3 ovarian 110% | HS 578T breast 93.8% | NCI/ADR-RES ovarian 104%

CC(=O)NCc1cc(C)c(C)cc1C
inactive: SK-MEL-2 melanoma 98% | SN12C renal 103% | UO-31 renal 83.6% | TK-10 renal 92.6% | ACHN renal 104% | CAKI-1 renal 98.8% | A498 renal 118% | MOLT-4 leukemia 96.2% | SR leukemia 97.6% | RPMI-8226 leukemia 88.1% | OVCAR-8 ovarian 104% | OVCAR-5 ovarian 95.5% | OVCAR-4 ovarian 106% | SK-OV-3 ovarian 97.6% | IGROV1 ovarian 104% | OVCAR-3 ovarian 101% | HS 578T breast 108% | NCI/ADR-RES ovarian 105%

O=C(/C(=N/O)c1ccccc1)c1ccccc1
inactive: SK-MEL-2 melanoma 121% | SN12C renal 94.6% | UO-31 renal 87.9% | TK-10 renal 108% | CAKI-1 renal 100% | A498 renal 91.5% | CCRF-CEM leukemia 97.9% | MOLT-4 leukemia 123% | SR leukemia 110% | RPMI-8226 leukemia 99.5% | OVCAR-8 ovarian 103% | OVCAR-5 ovarian 111% | OVCAR-4 ovarian 102% | SK-OV-3 ovarian 106% | OVCAR-3 ovarian 116% | HS 578T breast 101% | NCI/ADR-RES ovarian 113%

Sc1ccc(Nc2c3ccccc3nc3ccccc23)cc1
inactive: SK-MEL-2 melanoma 40.7% | SN12C renal 95.6% | UO-31 renal 82.4% | TK-10 renal 104% | ACHN renal 97% | CAKI-1 renal 92.2% | CCRF-CEM leukemia 97.1% | MOLT-4 leukemia 94.1% | SR leukemia 80.5% | RPMI-8226 leukemia 44.2% | OVCAR-8 ovarian 106% | OVCAR-5 ovarian 99.2% | OVCAR-4 ovarian 95.6% | SK-OV-3 ovarian 79.2% | IGROV1 ovarian 89.3% | OVCAR-3 ovarian 100% | HS 578T breast 112% | NCI/ADR-RES ovarian 51.3%
